Screens deposited in PubChem by ICCB-Longwood Screening Facility, Harvard Medical School.
VACV E9 pol inh: blocks vaccinia virus processive DNA synthesis; in vitro processive DNA synthesis, absorbance read-out; stronger effect = lower value; normalized absorbance, % (no concentration beside the values); 46,000 tested, 0.94% active; in the data active means normalized absorbance mostly below about 85%, no sharp cut-off; inactive means mostly above about 86%
An asterisk follows results filed as active. The entries come from a sample that favours hits as a whole.

SMILES	VACV E9 pol inh
CC(C)C(NC(=O)c1ccccc1)C(=O)Nc1nc2ccc(Cl)cc2s1 (configuration not stated)	103
CCN(Cc1ccccc1)C(=O)CSc1nc2ccccc2s1	107
CCN1C=C/C(=C\c2cc[n+](CC)c3ccccc23)c2ccccc21	65*
CC1=NN(C(=O)C2CC2)C(=O)C1Cc1ccc(F)cc1 (configuration not stated)	91
CSc1sc2ccccc2[n+]1C	102
O=C(Nc1nc2ccccc2n1Cc1ccc(Cl)cc1)C1CCCCC1	100
COc1ccc2c(C#N)c3ccccn3c2c1	72*
O=C(/C=C/c1ccc(Br)o1)Nc1nccs1	101
CN1CCc2c(sc(NC(=O)c3ccc4ncsc4c3)c2C(N)=O)C1	85*
Cc1[nH]n(-c2ccccc2)c(=O)c1Sc1ccc(Cl)cc1	100
CCn1c(SCc2nc3ccccc3[nH]2)nc2cc(C(=O)OC)ccc2c1=O	100
CCCC(=O)Oc1c(Sc2ccccc2)c(C)nn1-c1ccccc1	86
CCc1ccc(NC(=O)N(Cc2cccc(OC)c2)C2CCN(CC)CC2)cc1	101
Clc1ccc2oc(-c3ccccc3)cc(=NCc3ccco3)c2c1	90
O=C(O)CCC(=O)c1ccc(Br)cc1	102
O=S(=O)(c1ccccc1)N1CCN(C(c2ccccc2)c2ccccc2)CC1	101
CN1CCN(c2nc(-c3ccccc3)c3ccccc3n2)CC1	101
CCOC(=O)CSc1nc(C2CC2)cc(-c2ccccc2)c1C#N	99
O=C(COc1cc(O)c2c(=O)cc(-c3ccccc3)oc2c1)c1ccccc1	100
O=C1CC(N2C(=O)C3CC=CCC3C2=O)C2COC1O2 (configuration not stated)	101
CCn1cc(C2N3CC4(C)CN2CC(C)(C3)C4O)c2ccccc21 (configuration not stated)	104
Cc1ccc2[nH]c(=O)c(CN(C3CCCCC3)S(=O)(=O)c3ccccc3)cc2c1	101
CCOc1ccc(N=C2C(=O)N(c3ccccc3)c3ccccc32)cc1	88
CC1(C)CN(c2ccc(I)cc2)C1=O	87
COc1ccc2c(=O)c(-c3ccc4c(c3)OCCO4)coc2c1	94
SMILES	VACV E9 pol inh
O=C1c2cccc3cccc(c23)C(=O)N1c1ccc(O)cc1	96
CCc1ccc(Nc2c3c(nc4ccccc24)CCC3)cc1	86
COC(CNC(=O)c1cc(S(=O)(=O)N2CC(C)CC(C)C2)ccc1F)OC (configuration not stated)	99
N=c1c(C(=O)NCC2CCCO2)cc2c(=O)n3ccccc3nc2n1CCCN1CCOCC1 (configuration not stated)	100
Cc1nn(-c2ccccc2)c2sc(C#N)c(N)c12	80*
COc1ccc2cc3cc(C(=O)NCCN4CCN(c5ccccc5F)CC4)oc3nc2c1	96
Cc1ccc(NC(=O)C2CCCN(S(=O)(=O)c3ccccc3)C2)cc1 (configuration not stated)	100
O=C1CC(c2ccccc2)N(c2cccc(C(F)(F)F)c2)C(=S)N1 (configuration not stated)	99
CCCSc1nnc(CSc2ncccn2)n1-c1ccccc1	89
C1CCc2nnc(CCN3CCOCC3)n2CC1	89
c1ccc(-c2cn3c(nc4ccccc43)s2)cc1	80*
CC[C@@]1(O)C[C@H](O[C@H]2C[C@H](N(C)C)[C@H](O)[C@H](C)O2)c2c(cc3c(c2O)C(=O)c2c(O)cccc2C3=O)[C@H]1C(=O)OC	8.9*
c1ccc(CN2CN=C(Nc3nc4ccccc4o3)NC2)cc1	103
CC(C)C(=O)c1c(O)c2ccccc2oc1=O	98
Cc1cc(Oc2ccccc2)nc(SCc2ccccc2)n1	101
Fc1ccc(-c2onc3ccc(-c4ccn[nH]4)cc23)cc1	79*
Cc1cccc2sc(NN)nc12	61*
CCOC(=O)c1nccn1CC(=O)Nc1ccccc1CC	79
CC(=O)Nc1cccc(C(=O)N2CCCCC2)c1	101
O=C(COC(=O)C12CC3CC(CC(Cl)(C3)C1)C2)NCc1cccs1	98
CC1CCCC(C)N1C(=O)Cn1cc(/C=C2/C(=O)N(C)c3ccccc32)c2ccccc21 (configuration not stated)	122
CC(C)n1c(CCNC(=O)C(C)(C)C)nc2ccccc21	100
COc1ccc2c(c1)C(=NN)c1cc(OC)ccc1-2	68*
CCc1c(C)nc2ccc(OC)cc2c1Cl	104
C/C(=N\N)c1ccc2ccccc2c1	83*
SMILES	VACV E9 pol inh
Cc1cc(C)c(-n2nnnc2SCC(=O)Nc2nn(-c3ccccc3)nc2C(N)=O)c(C)c1	100
CCOC(=O)/C(=N\O)C1=CSC2=NNC(C)(C)N12	104
CC(C)Cn1c2ccccc2c2ccccc21	98
CCOc1ccccc1C(=O)NCCc1ccccc1	100
CNN1C(=O)c2cccc3cccc(c23)C1=O	64*
COC(=O)c1cccc(NC(=O)NC(C)C)c1	102
O=C(/C=C/c1ccco1)NCCc1ccccc1	102
Cc1cccc(NC(=O)c2ccccc2N)n1	100
CCN1C(=O)C(=Cc2ccc(-c3ccccc3F)o2)C(=O)N(CC)C1=S	100
c1ccc2sc(CCc3nc4ccccc4s3)nc2c1	98
CC1CN(CC(O)COCc2ccccc2)CC(C)O1 (configuration not stated)	106
N[C@@H](CC1CCCCC1)C(=O)O	99
O=C(O)c1ccc2c(c1)NC(=O)C(CSCc1ccccc1Cl)N2 (configuration not stated)	39*
CC(C)C(=O)NCCc1nc2ccccc2[nH]1	101
CCOc1cc(/C=C2/SC(=S)NC2=O)cc(Br)c1O	69*
FC(F)(F)c1nc2ccccc2n1Cc1ccccc1	93
Cc1cc(OC(=O)c2ccco2)nc(SCc2c(Cl)cccc2Cl)n1	50*
O=C(O)c1ccc(CS(=O)(=O)c2ccccc2)o1	19*
CCOP(=S)(OCC)C(Nc1ccccc1)c1ccccc1 (configuration not stated)	88
Cc1nc(NCc2ccccn2)c2ccccc2n1	51*
O=C(CSc1nc2ccccc2c(=O)n1CCc1ccccc1)NCc1ccco1	84
Cc1nn(C(C)(C)C)c(OC(=O)c2ccccc2)c1Sc1ccccc1	88
C[n+]1ccc(/C=C\c2ccco2)c2ccccc21	91
CCC(CO)NCC(O)Cn1c2ccccc2c2ccccc21 (configuration not stated)	80*
C=CCNC(=O)c1ccccc1Sc1ccccc1C#N	98
SMILES	VACV E9 pol inh
COc1ccc(S(=O)(=O)N2CCC(n3c(=O)[nH]c4ccccc43)CC2)cc1	88
N=C1/C(=C/c2cccn2-c2ccc(Br)cc2)C(=O)N=C2SC=CN12	100
CCCN(Cc1cccs1)C(=O)Nc1ccccc1CC	109
O=C(NC(Cc1ccccc1)c1nc2ccccc2[nH]1)c1ccccc1 (configuration not stated)	99
COc1ccc2c(c1)c1ccccc1n2C	67*
NC(=NS(=O)(=O)c1ccccc1)c1ccccc1F	110
COc1cc2ccc3c(CCN(C)C)cc(OC)c(OC)c3c2cc1OC	61*
